Inconclusive results are not listed. Calls of active or inactive are those of the source. The call rests on the fitted dose curve; in most records, active means well fitted curve in the direction sought with a large enough effect; inconclusive means small, poorly fitted or top-dose-only effect, or another doubt; inactive means no such curve, though single readings can be large or run the other way.
Test: qHTS for Inhibitors of the vitamin D receptor (VDR): Hit Validation using a Texas Red Assay (AID 602201)
Conditions: VDR coregulator binding, Texas Red fluorescence polarization, agonist-bound VDR ligand-binding domain; series mostly up to 57.1 µM
Outline: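 After a 2-hour room-temperature incubation, polarization of Texas-Red emission was read (Ex 595 nm/Em 615 nm). Final mix contained 7 nM Texas Red, 1.5 uM VDR-LBD and LG19078.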
Potency means the concentration at half of the fitted maximal effect.

Potency, active:
O=C(O)CCNc1ccc(NCCC(=O)O)c2c1C(=O)c1ccccc1C2=O 8.91 µM
O=C(O)c1cccc(CN2C(=O)S/C(=C/c3cccc([N+](=O)[O-])c3)C2=O)c1 20 µM
COc1ccc(N2C(=O)C(Cl)=C(Oc3cccc(OC)c3)C2=O)cc1 2.82 µM
O=C1Nc2ccccc2/C1=C/C(=O)c1cccs1 28.2 µM
O=C(/C(=C/c1ccncc1)n1ccnc1)c1ccc(Cl)cc1Cl 14.1 µM
O=C1/C(=C/c2cccnc2)CCC/C1=C\c1cccnc1 31.6 µM
O=S(=O)(/N=C(\Sc1ccc(Cl)cc1)c1ccccc1)c1ccccc1 35.5 µM
CCOC(=O)c1c(C2COc3ccccc3O2)csc1NC(=O)c1ccco1 (stereo not drawn) 3.55 µM
Cc1ccc(NC(=O)c2nc(S(=O)(=O)Cc3ccccc3F)ncc2Cl)cc1 2.82 µM
c1ccc(-c2nnc3sc(-c4csc5c4CCCC5)nn23)cc1 22.4 µM
CCOC(=O)c1c(C)oc2c1c1c(c3ccccc32)OCN(Cc2cccnc2)C1 20 µM

Potency, inactive:
CCN(CC)c1ccc(C=Nc2ccc(N(C)C)cc2)c(O)c1
O=C1NN(c2ccccc2)C(=O)/C1=C\c1cccc(OC(=O)c2cccs2)c1
CN(C)c1ccc(C(=S)N2CCN(c3ccc([N+](=O)[O-])cc3)CC2)cc1
O=[N+]([O-])c1ccccc1-c1ccc(C(=S)N2CCCC2)o1
O=C1OC(NC(=O)c2ccccc2)C(n2cc(CO)nn2)=C1Cl (stereo not drawn)
Cc1cccc2c1N(CCCOc1ccccc1)C(=O)C2=O
CCN(CC)S(=O)(=O)c1ccc(O)c(NS(=O)(=O)c2ccccc2F)c1
O=C(Nc1nc(-c2ccccn2)cs1)c1cc(Cl)ccc1[N+](=O)[O-]
CCN1C(=O)/C(=C\C(=O)c2cccs2)c2cc(Br)ccc21
CC1(C)CC(=O)C(C(C2=C(O)CC(C)(C)CC2=O)c2ccc(O)c([N+](=O)[O-])c2)=C(O)C1
Cc1nc2c3cc(F)ccc3n(Cc3ccccc3)c2s1
CCOc1ccc(C(=O)CC(C(=O)O)N2CCCCC2)cc1 (stereo not drawn)
